Values without a mark were called inactive.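 Rule for the calls, unless noted: active = GFP response above 150% of the DMSO control; inconclusive = Fewer than 70 cells counted for a yeast strain; inactive = the rest.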 Records with an inconclusive call do not appear.
Assays:
[1] = modulators of AGP1-GFP expression in yeast TOR pathway, primary screen, cell-based, multiplex flow cytometry, S. cerevisiae (AID 1887;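 active = GFP signal above the screen-wide mean plus 3 SD, that is over about 124.5% of the solvent control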;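 note: AGP1-GFP fusion strain of S. cerevisiae within a five-strain barcoded multiplex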); details: 3 h, at 10 µM, active compounds read high
[2] = biological target: Beta-2 adrenergic receptor (Homo sapiens) (UniProt P07550); experiment: beta2AR agonists driving receptor internalization, pilot screen, cell-based, FAP fluorogen, flow cytometry, validation set (AID 504459;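 active = percent response above 42, roughly 3 SD of non-fluorescent test compounds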;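 note: agonist-driven loss of surface beta2AR via internalization measured by FAP dye flow cytometry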); details: Am2.2-beta2AR cells, FAP surface receptor flow cytometry; at 10 µM; active compounds read high
Chain of Beta-2 adrenergic receptor (Homo sapiens) (P07550 whole entry, looked up): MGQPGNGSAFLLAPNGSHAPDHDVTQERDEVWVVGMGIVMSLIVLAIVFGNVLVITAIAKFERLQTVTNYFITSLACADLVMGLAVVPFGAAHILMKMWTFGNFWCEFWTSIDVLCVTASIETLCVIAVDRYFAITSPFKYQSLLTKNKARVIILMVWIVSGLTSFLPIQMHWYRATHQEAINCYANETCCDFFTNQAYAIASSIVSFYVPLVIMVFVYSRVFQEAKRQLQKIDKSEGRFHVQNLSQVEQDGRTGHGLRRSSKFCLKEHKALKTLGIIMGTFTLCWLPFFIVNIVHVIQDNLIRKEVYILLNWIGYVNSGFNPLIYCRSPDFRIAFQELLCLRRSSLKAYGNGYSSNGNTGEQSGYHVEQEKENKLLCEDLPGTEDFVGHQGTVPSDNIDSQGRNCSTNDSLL

[3] = modulators of MEP2-GFP levels in yeast, confirmation, S. cerevisiae, flow cytometry GFP, cherry picks (AID 2272);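 note: ratio of well signal to plate DMSO mean so 100% equals DMSO level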; details: S. cerevisiae MEP2-GFP strain, 3 h, at 10 µM, active compounds read high
[4] = AGP1-GFP expression modulators, hit retest, confirmation, cell-based, flow cytometry, S. cerevisiae, cherry picks (AID 2273;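 active = GFP response above 150% of the DMSO level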;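 note: median GFP channel fluorescence over the whole cell population gate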); details: S. cerevisiae AGP1-GFP strain, 3 h, at 10 µM

C[N+]1(C)CCN(c2ccccc2)CC1
GFP response, % of DMSO [1]: 96.6%

CCN(CC)CCOC(=O)C(O)(c1ccccc1)c1ccccc1
GFP response, % of DMSO [1]: 94.5%
response [2]: 10.4%

O=C(O)CCCc1ccc(N(CCCl)CCCl)cc1
GFP response, % of DMSO [1]: 97.6%

O=C(O)c1[nH]c(=O)[nH]c(=O)c1F
GFP response vs DMSO [3]: 101%
GFP response, % of DMSO [4]: 102%

CCN(CC)c1ccc(/C=C/[N+](=O)[O-])cc1
GFP response vs DMSO [3]: 108%
GFP response, % of DMSO [4]: 96.7%

O=C1NC(=S)NC(=O)C1=Cc1ccc2c(c1)CCN2CCCCl
GFP response vs DMSO [3]: 103%
GFP response, % of DMSO [4]: 87.8%

N#CC(C#N)=NNc1ccc(-n2ccc(C(F)(F)F)n2)cc1
GFP response vs DMSO [3]: 114%
GFP response, % of DMSO [4]: 102%

O=c1[nH]c(=O)n(Cc2ccc(F)cc2)c(O)c1C=NCCN1CCCCC1
GFP response vs DMSO [3]: 101%
GFP response, % of DMSO [4]: 102%

CC12CN3CC(C)(CN(C1)C3c1cccnc1)C2=O (stereo unspecified)
response [2]: 1.06%

CC(C)[C@@]1(NC(=O)[C@@H]2C[C@@H]3c4cccc5[nH]cc(c45)C[C@H]3N(C)C2)O[C@@]2(O)[C@@H]3CCCN3C(=O)[C@H](Cc3ccccc3)N2C1=O
response [2]: -14.6%

C=CC1CN2CCC1CC2[C@@H](OC(=O)c1ccc(OC)cc1)c1ccnc2ccccc12 (stereo partly specified)
response [2]: 1.66%

O=C1NC(=O)N(CCc2ccc(F)cc2)C(=O)/C1=C/c1ccco1
GFP response vs DMSO [3]: 94.4%
GFP response, % of DMSO [4]: 99.8%

CCNC(=O)[C@H]1O[C@@H](n2cnc3c(N)ncnc32)[C@H](O)[C@@H]1O
GFP response, % of DMSO [1]: 91.5%
response [2]: 0.15%

N#CC(C#N)=Cc1ccc(N2CCCC2)cc1
GFP response vs DMSO [3]: 112%
GFP response, % of DMSO [4]: 109%

O=[N+]([O-])c1ccc(N2CCNCC2)cc1Sc1ccccn1
GFP response vs DMSO [3]: 97.8%
GFP response, % of DMSO [4]: 97.2%

CN1C(=O)C(=Cc2ccc(Sc3ccccc3)o2)C(=O)N(C)C1=S
GFP response vs DMSO [3]: 106%
GFP response, % of DMSO [4]: 99.3%

O=C1NC(=O)N(c2ccccc2)C(=O)/C1=C/c1ccc(Sc2ccccc2)o1
GFP response vs DMSO [3]: 108%
GFP response, % of DMSO [4]: 91.7%

O=c1[nH]c(=S)n(-c2ccccc2)c(O)c1/C=N/N1CCOCC1
GFP response vs DMSO [3]: 99%
GFP response, % of DMSO [4]: 99.8%

O=C1NC(=O)C(=Cc2ccc(Sc3ccccc3)o2)C(=O)N1
GFP response vs DMSO [3]: 92%
GFP response, % of DMSO [4]: 83.6%

CN1C(=O)C(=Cc2ccc(SC3CCCCC3)o2)C(=O)N(C)C1=O
GFP response vs DMSO [3]: 98.8%
GFP response, % of DMSO [4]: 101%

O=C1NC(=O)N(CCC2=CCCCC2)C(=O)/C1=C/c1cccs1
GFP response vs DMSO [3]: 96.2%
GFP response, % of DMSO [4]: 84%

COc1cc(/C=C/C(=O)c2c(O)n(CCc3ccccc3)c(=O)[nH]c2=O)ccc1O
GFP response vs DMSO [3]: 98.8%
GFP response, % of DMSO [4]: 102%

CCOC(=O)c1cncn1C(C)c1ccccc1 (stereo unspecified)
GFP response, % of DMSO [1]: 95%
response [2]: -9.36%

Nc1ccc(N=Nc2ccccc2)cc1
GFP response vs DMSO [3]: 103%
GFP response, % of DMSO [4]: 93.4%

O=C1C=Cc2ccccc2C1=O
response [2]: -20.4%

O=C1NC(=O)N(Cc2ccco2)C(=O)/C1=C\c1ccc(-c2ccc(F)cc2)o1
GFP response vs DMSO [3]: 99.3%
GFP response, % of DMSO [4]: 100%

CCOC(=O)C1=C(C)OC(N)=C(C(=O)OCC)[C@@]12C(=O)N(CC(N)=O)c1ccccc12
response [2]: -10.5%

C#CCOc1cc(C2C3=C(COC3=O)Nc3cc4c(cc32)OCO4)ccc1OC (stereo unspecified)
GFP response vs DMSO [3]: 117%
GFP response, % of DMSO [4]: 103%

CCN1C(=O)NC(=O)/C(=C\c2cn(CC(=O)N3CCCC3)c3ccccc23)C1=O
GFP response vs DMSO [3]: 106%
GFP response, % of DMSO [4]: 102%

COc1ccc(N2C(=O)/C(=C/c3ccco3)C(=O)NC2=S)cc1
GFP response vs DMSO [3]: 100%
GFP response, % of DMSO [4]: 100%

CN1C(=O)NC(=O)/C(=C\C=C\c2ccccc2[N+](=O)[O-])C1=O
GFP response vs DMSO [3]: 105%
GFP response, % of DMSO [4]: 108%

Cc1cccn2c(NCC3CCCO3)c(C(C)C)nc12 (stereo unspecified)
GFP response vs DMSO [3]: 104%
GFP response, % of DMSO [4]: 105%

CCOC(=O)C(C)Oc1cc(C)cc2oc(=O)c3c(c12)CCCC3 (stereo unspecified)
response [2]: 1.66%

CCCCn1c(=O)c(C(=O)Nc2ccsc2C(=O)OC)c(O)c2ccccc21
GFP response vs DMSO [3]: 101%
GFP response, % of DMSO [4]: 102%

CCN(CC)c1ccc(C=C2C(=O)NC(=S)NC2=O)cc1
GFP response vs DMSO [3]: 95.2%
GFP response, % of DMSO [4]: 100%

O=c1oc2ccccc2c(O)c1[C@H]1c2ccc(O)cc2Oc2c1c(=O)oc1ccccc21
GFP response vs DMSO [3]: 102%
GFP response, % of DMSO [4]: 90.4%

Fc1ccc(C(OCCN2CCCC2)c2ccc(Br)cc2)cc1 (stereo unspecified)
response [2]: 11.4%

Cc1cc(C=C2C(=O)N(C)C(=S)N(C)C2=O)c(C)n1-c1ccncc1
GFP response vs DMSO [3]: 113%
GFP response, % of DMSO [4]: 100%

Cc1ccc(/C=C2\C(=O)NC(=O)N(CC3CCCO3)C2=O)s1 (stereo unspecified)
GFP response vs DMSO [3]: 92%
GFP response, % of DMSO [4]: 92.1%

O=C(O)c1nn(Cc2ccc(Cl)cc2Cl)c2ccccc12
GFP response vs DMSO [3]: 100%
GFP response, % of DMSO [4]: 99.2%

Cc1ccc(N2C(=O)NC(=O)/C(=C\c3cn(CC(=O)O)c4ccccc34)C2=O)cc1
GFP response vs DMSO [3]: 100%
GFP response, % of DMSO [4]: 98.9%

CCN1CC2(COC(=O)c3ccccc3N)CCC(OC)C34C5CC6C(OC)CC(O)(C5C6OC)C(O)(C(OC)C23)C14 (stereo unspecified)
response [2]: -0.45%

O=C1NC(=O)N(c2ccccc2)C(=O)/C1=C\c1ccc([N+](=O)[O-])o1
GFP response vs DMSO [3]: 108%
GFP response, % of DMSO [4]: 104%

— PubChem BioAssay
